Key:
Test in all cases: log2 ratio of Biotin-Ahx-Ub-VS probe labelling (fragment/DMSO); higher = less target engagement (more negative = stronger competition), active = hit call of the paper (q ≤ 0.05, log2 ratio ≤ -1)
Conditions in all cases: compound concentration: 200 uM; treatment time: 3 h
USP34 = USP34 (UniProt Q70CQ2)
How it was run: (§1)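 HEK293T lysate (495 µg per sample, in Tris/CHAPS/IGEPAL buffer with protease inhibitors) was exposed in triplicate for 3 h to fragment at 200 µM or to vehicle, then to Biotin-Ahx-Ub-VS at 0.5 µM final for 1 h. Labelled DUBs were enriched on NeutrAvidin, digested with LysC and trypsin, and analysed by diaPASEF LC-MS/MS. Spectronaut label-free quantities were normalised to the global median, and values are average log2 ratios of fragment over vehicle from an unpaired t-test. Only proteins with ≥2 unique peptides were used.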

USP36 = target: T1, USP36 (UniProt Q9P275)
T1 sequence (whole entry): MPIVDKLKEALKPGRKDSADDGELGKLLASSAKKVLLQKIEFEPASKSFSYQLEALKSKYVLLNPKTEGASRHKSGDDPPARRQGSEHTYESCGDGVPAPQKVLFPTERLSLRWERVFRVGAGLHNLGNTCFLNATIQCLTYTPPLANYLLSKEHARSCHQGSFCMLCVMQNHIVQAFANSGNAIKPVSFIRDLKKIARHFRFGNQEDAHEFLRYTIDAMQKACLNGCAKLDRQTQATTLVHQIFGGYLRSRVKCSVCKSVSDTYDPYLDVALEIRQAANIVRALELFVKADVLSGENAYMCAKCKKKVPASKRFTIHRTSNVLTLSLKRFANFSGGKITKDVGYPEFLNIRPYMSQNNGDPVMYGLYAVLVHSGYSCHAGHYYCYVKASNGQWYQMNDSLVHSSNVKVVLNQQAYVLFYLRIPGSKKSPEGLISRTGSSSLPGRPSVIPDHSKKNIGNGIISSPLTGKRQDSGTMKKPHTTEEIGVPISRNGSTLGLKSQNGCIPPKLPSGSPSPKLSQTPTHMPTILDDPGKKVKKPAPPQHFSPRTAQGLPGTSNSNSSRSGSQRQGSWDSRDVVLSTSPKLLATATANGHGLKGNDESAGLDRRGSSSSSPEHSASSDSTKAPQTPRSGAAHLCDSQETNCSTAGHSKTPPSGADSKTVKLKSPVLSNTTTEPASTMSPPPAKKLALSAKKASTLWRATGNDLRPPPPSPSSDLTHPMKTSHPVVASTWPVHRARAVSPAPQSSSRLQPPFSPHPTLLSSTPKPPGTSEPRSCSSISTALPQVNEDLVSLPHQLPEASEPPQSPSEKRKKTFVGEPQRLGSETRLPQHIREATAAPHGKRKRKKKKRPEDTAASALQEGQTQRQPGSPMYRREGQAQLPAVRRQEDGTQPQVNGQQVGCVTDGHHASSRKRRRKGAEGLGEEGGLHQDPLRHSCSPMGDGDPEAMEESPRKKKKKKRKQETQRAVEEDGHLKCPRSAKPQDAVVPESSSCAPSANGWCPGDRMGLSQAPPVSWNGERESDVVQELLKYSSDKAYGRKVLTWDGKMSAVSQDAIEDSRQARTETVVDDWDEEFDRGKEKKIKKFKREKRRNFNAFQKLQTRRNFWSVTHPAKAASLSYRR
How it was run: as §1

USP38 = target: T2, USP38 (UniProt Q8NB14)
T2 sequence (whole entry): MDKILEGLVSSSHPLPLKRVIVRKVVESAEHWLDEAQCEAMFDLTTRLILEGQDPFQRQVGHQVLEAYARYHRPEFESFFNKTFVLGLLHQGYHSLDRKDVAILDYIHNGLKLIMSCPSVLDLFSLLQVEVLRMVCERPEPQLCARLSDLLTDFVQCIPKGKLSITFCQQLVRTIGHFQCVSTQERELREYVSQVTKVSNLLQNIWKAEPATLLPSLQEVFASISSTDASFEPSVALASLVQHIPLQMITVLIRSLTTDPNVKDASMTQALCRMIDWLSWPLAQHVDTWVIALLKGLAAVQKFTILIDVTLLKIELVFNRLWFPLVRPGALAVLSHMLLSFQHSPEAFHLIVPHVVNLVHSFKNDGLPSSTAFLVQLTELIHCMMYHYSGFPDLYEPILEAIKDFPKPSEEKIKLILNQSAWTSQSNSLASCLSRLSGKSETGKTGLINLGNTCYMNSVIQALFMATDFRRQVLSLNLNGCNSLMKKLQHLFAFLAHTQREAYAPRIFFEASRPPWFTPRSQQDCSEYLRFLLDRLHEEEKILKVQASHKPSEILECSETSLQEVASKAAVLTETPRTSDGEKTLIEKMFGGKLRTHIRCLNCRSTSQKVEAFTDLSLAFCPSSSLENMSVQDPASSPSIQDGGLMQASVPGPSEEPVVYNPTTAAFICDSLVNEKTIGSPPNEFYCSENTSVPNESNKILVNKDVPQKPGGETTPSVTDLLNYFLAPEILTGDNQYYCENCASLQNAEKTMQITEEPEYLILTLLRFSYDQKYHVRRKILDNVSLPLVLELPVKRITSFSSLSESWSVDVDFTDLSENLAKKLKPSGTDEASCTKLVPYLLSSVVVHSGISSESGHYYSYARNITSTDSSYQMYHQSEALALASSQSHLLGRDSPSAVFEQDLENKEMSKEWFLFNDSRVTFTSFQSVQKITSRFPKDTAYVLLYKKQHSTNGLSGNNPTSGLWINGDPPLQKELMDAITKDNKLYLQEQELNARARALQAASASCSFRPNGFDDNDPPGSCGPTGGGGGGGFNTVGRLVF
How it was run: as §1

USP39 = target: T3, USP39 (UniProt Q53GS9)
T3 sequence (whole entry): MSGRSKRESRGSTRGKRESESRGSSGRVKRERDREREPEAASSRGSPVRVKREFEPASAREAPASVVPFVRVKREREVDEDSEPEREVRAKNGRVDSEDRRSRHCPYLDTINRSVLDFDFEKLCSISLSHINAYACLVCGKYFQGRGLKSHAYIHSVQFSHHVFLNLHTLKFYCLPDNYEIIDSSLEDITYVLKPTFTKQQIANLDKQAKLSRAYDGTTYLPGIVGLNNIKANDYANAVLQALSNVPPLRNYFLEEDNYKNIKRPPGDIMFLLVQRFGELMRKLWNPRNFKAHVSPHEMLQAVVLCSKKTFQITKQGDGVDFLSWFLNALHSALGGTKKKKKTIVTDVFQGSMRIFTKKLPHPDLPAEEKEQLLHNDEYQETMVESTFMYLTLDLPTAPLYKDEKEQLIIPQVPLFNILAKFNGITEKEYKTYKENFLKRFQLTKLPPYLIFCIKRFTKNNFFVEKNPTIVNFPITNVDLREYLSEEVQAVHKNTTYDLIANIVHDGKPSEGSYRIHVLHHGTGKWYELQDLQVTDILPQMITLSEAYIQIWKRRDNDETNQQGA
How it was run: as §1

USP4 = target: T4, USP4 (UniProt Q13107)
T4 sequence (whole entry): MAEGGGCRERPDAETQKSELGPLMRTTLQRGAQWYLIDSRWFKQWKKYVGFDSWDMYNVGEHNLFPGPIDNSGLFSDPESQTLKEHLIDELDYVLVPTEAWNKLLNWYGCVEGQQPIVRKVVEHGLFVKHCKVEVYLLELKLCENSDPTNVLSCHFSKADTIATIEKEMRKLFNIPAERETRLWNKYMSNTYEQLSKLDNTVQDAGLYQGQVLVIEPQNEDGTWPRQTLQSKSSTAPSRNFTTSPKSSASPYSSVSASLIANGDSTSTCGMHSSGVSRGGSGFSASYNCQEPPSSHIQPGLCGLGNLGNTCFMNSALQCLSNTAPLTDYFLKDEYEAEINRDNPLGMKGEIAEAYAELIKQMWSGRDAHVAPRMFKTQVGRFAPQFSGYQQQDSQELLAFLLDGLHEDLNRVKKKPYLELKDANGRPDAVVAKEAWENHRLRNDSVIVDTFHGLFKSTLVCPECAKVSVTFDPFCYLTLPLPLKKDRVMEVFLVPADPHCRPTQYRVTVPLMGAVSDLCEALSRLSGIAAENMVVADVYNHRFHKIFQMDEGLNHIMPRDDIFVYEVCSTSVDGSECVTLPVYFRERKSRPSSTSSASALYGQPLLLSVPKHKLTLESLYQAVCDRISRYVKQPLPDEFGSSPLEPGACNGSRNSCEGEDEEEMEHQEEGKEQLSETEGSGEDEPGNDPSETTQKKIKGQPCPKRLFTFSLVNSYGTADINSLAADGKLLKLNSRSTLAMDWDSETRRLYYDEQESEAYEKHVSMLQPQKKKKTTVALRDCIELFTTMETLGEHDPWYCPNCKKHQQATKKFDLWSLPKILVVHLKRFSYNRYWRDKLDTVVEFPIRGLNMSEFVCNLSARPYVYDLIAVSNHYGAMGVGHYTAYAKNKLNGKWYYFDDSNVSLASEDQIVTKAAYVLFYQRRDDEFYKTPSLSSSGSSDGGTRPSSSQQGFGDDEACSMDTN
How it was run: as §1

Measured: log2 ratio of Biotin-Ahx-Ub-VS probe labelling

Chain of USP34 (Q70CQ2 whole entry, the tested form may be a part): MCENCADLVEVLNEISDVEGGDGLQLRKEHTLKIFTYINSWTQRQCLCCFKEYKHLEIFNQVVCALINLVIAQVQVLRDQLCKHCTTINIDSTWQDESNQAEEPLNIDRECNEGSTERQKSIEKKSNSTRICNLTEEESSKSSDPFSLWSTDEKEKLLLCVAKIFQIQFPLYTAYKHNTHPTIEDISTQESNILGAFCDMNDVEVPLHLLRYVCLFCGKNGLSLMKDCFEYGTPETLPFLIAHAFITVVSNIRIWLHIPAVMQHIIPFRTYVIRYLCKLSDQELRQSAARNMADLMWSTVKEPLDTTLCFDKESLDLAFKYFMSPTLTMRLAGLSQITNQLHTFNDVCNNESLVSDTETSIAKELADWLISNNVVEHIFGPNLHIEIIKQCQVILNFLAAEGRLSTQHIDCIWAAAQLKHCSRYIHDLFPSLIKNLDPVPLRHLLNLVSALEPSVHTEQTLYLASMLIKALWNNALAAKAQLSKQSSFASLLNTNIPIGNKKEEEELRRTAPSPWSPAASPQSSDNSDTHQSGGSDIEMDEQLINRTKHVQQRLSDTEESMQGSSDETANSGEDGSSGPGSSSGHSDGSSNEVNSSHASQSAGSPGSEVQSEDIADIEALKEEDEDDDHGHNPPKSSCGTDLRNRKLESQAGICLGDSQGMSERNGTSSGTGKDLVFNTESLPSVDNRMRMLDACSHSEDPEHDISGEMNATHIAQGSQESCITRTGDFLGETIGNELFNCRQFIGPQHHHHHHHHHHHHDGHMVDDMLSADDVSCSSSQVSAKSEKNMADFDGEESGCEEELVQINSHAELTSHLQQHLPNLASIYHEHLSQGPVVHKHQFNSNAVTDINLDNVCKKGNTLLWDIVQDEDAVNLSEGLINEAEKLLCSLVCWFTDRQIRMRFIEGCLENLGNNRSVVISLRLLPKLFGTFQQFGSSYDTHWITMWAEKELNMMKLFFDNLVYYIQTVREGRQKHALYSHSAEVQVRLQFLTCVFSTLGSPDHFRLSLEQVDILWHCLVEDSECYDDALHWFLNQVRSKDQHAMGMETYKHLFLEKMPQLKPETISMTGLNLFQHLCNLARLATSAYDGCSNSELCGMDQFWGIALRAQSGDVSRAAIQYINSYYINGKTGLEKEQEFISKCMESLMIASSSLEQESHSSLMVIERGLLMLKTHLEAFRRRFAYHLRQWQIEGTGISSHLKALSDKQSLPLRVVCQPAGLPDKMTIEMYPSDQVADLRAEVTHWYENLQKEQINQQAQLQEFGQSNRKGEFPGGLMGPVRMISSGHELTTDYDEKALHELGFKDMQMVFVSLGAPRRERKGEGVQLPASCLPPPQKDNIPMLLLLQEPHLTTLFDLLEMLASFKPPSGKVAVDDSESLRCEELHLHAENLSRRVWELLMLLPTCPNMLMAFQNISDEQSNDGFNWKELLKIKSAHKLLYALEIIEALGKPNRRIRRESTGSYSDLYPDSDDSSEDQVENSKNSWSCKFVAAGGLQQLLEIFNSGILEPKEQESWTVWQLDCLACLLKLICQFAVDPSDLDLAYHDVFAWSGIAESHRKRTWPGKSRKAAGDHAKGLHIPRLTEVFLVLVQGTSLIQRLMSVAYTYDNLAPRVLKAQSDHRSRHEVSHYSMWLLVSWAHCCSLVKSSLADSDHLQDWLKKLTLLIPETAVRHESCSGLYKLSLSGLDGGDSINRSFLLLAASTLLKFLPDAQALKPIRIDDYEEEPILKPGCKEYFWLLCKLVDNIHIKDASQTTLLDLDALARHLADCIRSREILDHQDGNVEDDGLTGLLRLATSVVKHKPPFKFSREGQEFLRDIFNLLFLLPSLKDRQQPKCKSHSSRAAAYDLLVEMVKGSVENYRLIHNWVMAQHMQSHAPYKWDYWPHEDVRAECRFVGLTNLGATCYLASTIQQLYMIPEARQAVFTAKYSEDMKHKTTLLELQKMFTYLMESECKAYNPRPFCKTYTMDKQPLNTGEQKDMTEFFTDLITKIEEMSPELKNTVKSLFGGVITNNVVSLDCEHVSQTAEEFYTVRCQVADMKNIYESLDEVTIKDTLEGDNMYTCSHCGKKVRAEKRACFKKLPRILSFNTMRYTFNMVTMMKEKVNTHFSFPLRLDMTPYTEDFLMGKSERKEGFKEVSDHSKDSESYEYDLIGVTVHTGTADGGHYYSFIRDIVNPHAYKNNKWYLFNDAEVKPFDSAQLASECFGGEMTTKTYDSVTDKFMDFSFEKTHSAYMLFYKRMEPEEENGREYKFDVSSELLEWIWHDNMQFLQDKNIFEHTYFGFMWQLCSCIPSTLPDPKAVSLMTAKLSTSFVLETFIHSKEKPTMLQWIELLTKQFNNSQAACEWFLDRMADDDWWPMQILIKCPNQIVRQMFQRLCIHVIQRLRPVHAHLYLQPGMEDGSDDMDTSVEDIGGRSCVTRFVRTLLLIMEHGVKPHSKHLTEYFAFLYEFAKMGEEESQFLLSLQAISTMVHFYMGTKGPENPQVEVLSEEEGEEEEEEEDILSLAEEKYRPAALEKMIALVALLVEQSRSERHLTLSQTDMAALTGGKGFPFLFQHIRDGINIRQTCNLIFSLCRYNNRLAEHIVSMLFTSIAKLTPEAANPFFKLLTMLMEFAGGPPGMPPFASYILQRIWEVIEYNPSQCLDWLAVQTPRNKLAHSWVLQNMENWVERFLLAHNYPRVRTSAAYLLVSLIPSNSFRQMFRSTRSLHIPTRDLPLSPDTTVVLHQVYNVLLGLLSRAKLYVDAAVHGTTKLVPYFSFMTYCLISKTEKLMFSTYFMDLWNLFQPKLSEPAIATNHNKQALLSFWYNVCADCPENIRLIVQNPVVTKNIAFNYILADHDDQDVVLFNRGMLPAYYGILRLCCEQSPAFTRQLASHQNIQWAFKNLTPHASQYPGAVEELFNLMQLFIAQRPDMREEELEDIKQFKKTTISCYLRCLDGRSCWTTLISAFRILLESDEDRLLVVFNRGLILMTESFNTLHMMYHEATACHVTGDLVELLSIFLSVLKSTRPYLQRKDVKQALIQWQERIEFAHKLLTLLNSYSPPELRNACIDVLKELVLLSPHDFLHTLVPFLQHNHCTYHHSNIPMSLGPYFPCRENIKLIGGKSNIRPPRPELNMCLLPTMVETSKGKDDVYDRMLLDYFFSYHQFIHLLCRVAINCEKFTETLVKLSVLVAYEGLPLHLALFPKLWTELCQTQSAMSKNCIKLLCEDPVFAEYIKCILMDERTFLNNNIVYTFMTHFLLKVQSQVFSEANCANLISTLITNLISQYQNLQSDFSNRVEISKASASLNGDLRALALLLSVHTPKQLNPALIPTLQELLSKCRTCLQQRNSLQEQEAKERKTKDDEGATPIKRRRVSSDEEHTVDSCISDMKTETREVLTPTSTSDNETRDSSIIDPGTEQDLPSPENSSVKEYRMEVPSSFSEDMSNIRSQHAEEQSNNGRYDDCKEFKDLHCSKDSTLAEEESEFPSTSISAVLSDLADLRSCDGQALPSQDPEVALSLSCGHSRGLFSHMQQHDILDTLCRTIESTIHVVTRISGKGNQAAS

O=C(CCl)N1CCOC(CCc2ccccc2)C1 (stereo not given)
inactive: USP34 -0.338 | USP36 0.0399 | USP38 -0.227 | USP39 0.136 | USP4 -0.729

Source: the supplement of paper PMC11732987, “Enantioselective OTUD7B fragment discovery through chemoproteomics screening and high-throughput optimisation” (Communications Chemistry, 2025)
